According to PMC5700166:
Substitutions are numbered along the chain they refer to.

Columns and labels:
Assay in all cases: protein-binding microarray (PBM); PBM: ~300 nM protein, 6 mM HEPES pH 7.8, 80 mM KCl, 0.5 mM EDTA, 0.5 mM EGTA, 6% glycerol, 35 ng/ul poly-dIdC, 1% milk, 1 h, room temperature; Ap Aiptasia and Nv Nematostella (sea anemones) / Co Capsaspora / Aq Amphimedon (sponge) / Dm Drosophila / Hu human; RHD is the Rel homology domain; high values mean tight binding
Conditions in all cases: dsDNA, one strand shown
GST-Ap-NF-kB RHD = biological target: T1, GST-Ap-NF-kB RHD (Exaiptasia pallida (Aiptasia), UniProt A0A913YAJ5 2-422)
T1 sequence: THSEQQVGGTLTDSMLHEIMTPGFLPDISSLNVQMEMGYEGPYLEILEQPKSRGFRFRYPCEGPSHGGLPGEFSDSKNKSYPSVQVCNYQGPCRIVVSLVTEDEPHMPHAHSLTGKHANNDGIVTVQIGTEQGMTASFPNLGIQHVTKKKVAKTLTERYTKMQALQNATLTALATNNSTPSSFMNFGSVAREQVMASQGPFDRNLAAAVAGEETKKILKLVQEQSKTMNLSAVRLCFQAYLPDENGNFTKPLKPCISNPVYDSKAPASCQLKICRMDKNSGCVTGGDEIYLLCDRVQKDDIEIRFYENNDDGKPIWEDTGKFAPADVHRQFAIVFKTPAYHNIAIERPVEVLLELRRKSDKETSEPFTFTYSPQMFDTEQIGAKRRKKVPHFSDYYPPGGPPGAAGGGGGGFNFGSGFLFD

[1] = biological target: T2, GST-Nv-NF-kB (Cys allele) (Nematostella vectensis, UniProt E5G601 2-411)
T2 sequence: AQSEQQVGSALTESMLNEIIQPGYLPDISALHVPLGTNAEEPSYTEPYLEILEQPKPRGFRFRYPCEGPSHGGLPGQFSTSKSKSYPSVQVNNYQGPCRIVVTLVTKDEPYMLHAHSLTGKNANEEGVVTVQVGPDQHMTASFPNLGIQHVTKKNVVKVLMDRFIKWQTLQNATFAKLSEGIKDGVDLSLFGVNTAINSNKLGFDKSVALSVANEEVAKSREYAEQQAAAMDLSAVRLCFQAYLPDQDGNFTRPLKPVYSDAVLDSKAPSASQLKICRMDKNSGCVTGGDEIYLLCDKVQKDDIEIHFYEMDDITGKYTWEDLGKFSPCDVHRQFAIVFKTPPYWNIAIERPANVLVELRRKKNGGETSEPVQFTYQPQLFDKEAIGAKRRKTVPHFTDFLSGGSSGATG

[2] = biological target: T3, GST-Nv-NF-kB (Ser allele) (Nematostella vectensis, UniProt A7UNT2 2-411)
T3 sequence: T2 sequence with Q21R, C66S, S207N, E215Q, V217A, E225K, A268E, D399E

GST-Co-NF-kB = biological target: T4, GST-Co-NF-kB (Capsaspora owczarzaki, UniProt F1ARL5 200-546)
T4 sequence: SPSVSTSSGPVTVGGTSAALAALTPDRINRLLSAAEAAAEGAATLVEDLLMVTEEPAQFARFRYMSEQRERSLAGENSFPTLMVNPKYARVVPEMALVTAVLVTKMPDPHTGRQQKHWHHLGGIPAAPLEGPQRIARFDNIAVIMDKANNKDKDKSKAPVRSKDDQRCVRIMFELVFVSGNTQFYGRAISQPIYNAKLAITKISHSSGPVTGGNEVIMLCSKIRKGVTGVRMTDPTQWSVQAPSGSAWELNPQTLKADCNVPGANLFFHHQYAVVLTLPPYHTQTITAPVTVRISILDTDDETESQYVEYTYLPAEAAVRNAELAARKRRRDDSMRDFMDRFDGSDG

GST-Dm-Relish = biological target: T5, GST-Dm-Relish (Drosophila melanogaster, UniProt Q94527 99-473)
T5 sequence: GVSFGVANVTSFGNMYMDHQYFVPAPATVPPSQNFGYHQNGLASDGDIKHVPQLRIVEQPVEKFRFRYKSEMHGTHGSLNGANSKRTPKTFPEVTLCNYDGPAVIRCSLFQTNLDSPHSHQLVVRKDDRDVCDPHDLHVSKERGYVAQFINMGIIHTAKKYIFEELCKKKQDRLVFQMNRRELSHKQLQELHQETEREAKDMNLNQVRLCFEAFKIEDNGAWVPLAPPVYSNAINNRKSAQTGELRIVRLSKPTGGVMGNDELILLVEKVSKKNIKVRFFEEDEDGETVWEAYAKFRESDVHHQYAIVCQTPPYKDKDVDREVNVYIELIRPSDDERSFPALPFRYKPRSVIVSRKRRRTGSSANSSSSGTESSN

GST-Aq-NF-kB = biological target: T6, GST-Aq-NF-kB (Amphimedon queenslandica, UniProt A9Y5G7 2-389)
T6 sequence: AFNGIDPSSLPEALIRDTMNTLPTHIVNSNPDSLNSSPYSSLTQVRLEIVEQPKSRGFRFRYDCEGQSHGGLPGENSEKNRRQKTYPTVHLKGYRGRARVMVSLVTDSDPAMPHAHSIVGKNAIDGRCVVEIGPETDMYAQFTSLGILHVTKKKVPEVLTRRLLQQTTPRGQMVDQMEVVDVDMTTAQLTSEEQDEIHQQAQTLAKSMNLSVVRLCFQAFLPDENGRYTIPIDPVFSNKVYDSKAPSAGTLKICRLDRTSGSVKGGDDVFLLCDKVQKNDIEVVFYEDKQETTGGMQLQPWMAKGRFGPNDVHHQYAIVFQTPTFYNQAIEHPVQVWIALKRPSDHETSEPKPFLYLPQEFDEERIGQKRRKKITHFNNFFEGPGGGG

GST-Hu-p50 = GST-Hu-p50 (Homo sapiens, UniProt P19838 7-356)
Sequence of GST-Hu-p50 (P19838 7-356): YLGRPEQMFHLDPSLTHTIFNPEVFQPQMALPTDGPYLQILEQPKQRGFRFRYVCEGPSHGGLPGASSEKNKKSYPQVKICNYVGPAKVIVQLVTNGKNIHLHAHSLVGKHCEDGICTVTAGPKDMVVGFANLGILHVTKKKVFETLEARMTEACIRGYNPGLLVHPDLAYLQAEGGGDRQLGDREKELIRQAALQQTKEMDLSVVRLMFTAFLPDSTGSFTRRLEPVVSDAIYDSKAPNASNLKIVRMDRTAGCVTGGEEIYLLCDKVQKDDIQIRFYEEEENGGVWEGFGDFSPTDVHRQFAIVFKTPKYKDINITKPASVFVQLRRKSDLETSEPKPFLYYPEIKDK

Row | Sequence | binding signal (GST-Ap-NF-kB RHD) [z-score] | binding signal [1] [z-score] | binding signal [2] [z-score] | binding signal (GST-Co-NF-kB) [z-score] | binding signal (GST-Dm-Relish) [z-score] | binding signal (GST-Aq-NF-kB) [z-score] | binding signal (GST-Hu-p50) [z-score]
1 | CCGATTAACATCAAATCTCCCCCTGATGTTAATCGGGTCTTGATTCGCTTGACGCTGCTG | 8.37 | 6.08 | 9.76 | 10.1 | 4.14 | 6.11 | 7.19
2 | CCGATTAACATCAGGGACCCCCCTGATGTTAATCGGGTCTTGATTCGCTTGACGCTGCTG | 8.29 | 5.59 | 4.4 | 2.66 | 9.78 | 8.21 | 5.07
3 | CCGATTAACATCAGGGGAAGTAATGATGTTAATCGGGTCTTGATTCGCTTGACGCTGCTG | 4.58 | 6.3 | 7.78 | 5.87 | 6.8 | 4.63 | 5.36
4 | CCGATTAACATCACAGATTCCCCTGATGTTAATCGGGTCTTGATTCGCTTGACGCTGCTG | 7.65 | 9.02 | 10.7 | 7.14 | 6.17 | 5.96 | 6.28
5 | CCGATTAACATCAAAACCTCCCCTGATGTTAATCGGGTCTTGATTCGCTTGACGCTGCTG | 5.96 | 5.34 | 7 | 6.47 | 3.36 | 4.96 | 4.55
6 | CCGATTAACATCAGGGAACCCCCTGATGTTAATCGGGTCTTGATTCGCTTGACGCTGCTG | 13 | 11.8 | 10.7 | 3.7 | 11 | 11.1 | 7.62
7 | CCGATTAACATCAGGGAATCTTATGATGTTAATCGGGTCTTGATTCGCTTGACGCTGCTG | 3.7 | 4.66 | 4.86 | 3.74 | 2.95 | 5.5 | 4.29
8 | CCGATTAACATCAGAACACCCCCTGATGTTAATCGGGTCTTGATTCGCTTGACGCTGCTG | 5.58 | 4.69 | 4.4 | 3.33 | 4.87 | 5.48 | 5.09
9 | CCGATTAACATCAACAATCCCCCTGATGTTAATCGGGTCTTGATTCGCTTGACGCTGCTG | 7.89 | 7.16 | 7.92 | 5.22 | 5.46 | 5.71 | 6.6
10 | CCGATTAACATCAGGGGATTACATGATGTTAATCGGGTCTTGATTCGCTTGACGCTGCTG | 6.52 | 6.73 | 8.01 | 3.12 | 8 | 5.64 | 5.79
11 | CCGATTAACATCATTTCCCTTGCTGATGTTAATCGGGTCTTGATTCGCTTGACGCTGCTG | 2.33 | 3.78 | 3.79 | 1.62 | 1.3 | 3.29 | 2.9
12 | CCGATTAACATCAAAAATCCCCATGATGTTAATCGGGTCTTGATTCGCTTGACGCTGCTG | 9.63 | 10.8 | 11.4 | 5.31 | 9.64 | 7.92 | 7.94
13 | CCGATTAACATCAATATAACCCCTGATGTTAATCGGGTCTTGATTCGCTTGACGCTGCTG | 3.99 | 2.48 | 2.08 | 2.11 | 2.05 | 2.37 | 2.73
14 | CCGATTAACATCAAATTTCCCCGTGATGTTAATCGGGTCTTGATTCGCTTGACGCTGCTG | 8.33 | 9.6 | 11.4 | 9.87 | 7.13 | 7.38 | 6.52
15 | CCGATTAACATCAAAACCCCCCATGATGTTAATCGGGTCTTGATTCGCTTGACGCTGCTG | 8.56 | 6.62 | 6.57 | 4.66 | 9.53 | 7.39 | 6.77
16 | CCGATTAACATCAGGGGGAACCATGATGTTAATCGGGTCTTGATTCGCTTGACGCTGCTG | 7.4 | 6.04 | 7.3 | 8.58 | 5.08 | 4.5 | 5.84
17 | CCGATTAACATCAAAGTTCCCCCTGATGTTAATCGGGTCTTGATTCGCTTGACGCTGCTG | 8.84 | 8.65 | 9.29 | 11.3 | 8.65 | 7.49 | 6.75
18 | CCGATTAACATCAAAATCCCGGGTGATGTTAATCGGGTCTTGATTCGCTTGACGCTGCTG | 3.32 | 2.32 | 2.26 | 1.42 | 6.58 | 3.23 | 3.3
19 | CCGATTAACATCAGGGAAAACCCTGATGTTAATCGGGTCTTGATTCGCTTGACGCTGCTG | 7.33 | 9.72 | 7.71 | 3.49 | 9.01 | 10.2 | 5.66
20 | CCGATTAACATCAAGGGGGAATATGATGTTAATCGGGTCTTGATTCGCTTGACGCTGCTG | 7.61 | 8.35 | 9.33 | 7.86 | 4.64 | 6.45 | 6.95
21 | CCGATTAACATCACTCATCCCCGTGATGTTAATCGGGTCTTGATTCGCTTGACGCTGCTG | 1.85 | 3.17 | 3.8 | 2.78 | 2.33 | 2.51 | 2.23
22 | CCGATTAACATCAGAATTTCCCCTGATGTTAATCGGGTCTTGATTCGCTTGACGCTGCTG | 9.18 | 10.1 | 11.5 | 8.73 | 6.98 | 8.28 | 6.93
23 | CCGATTAACATCACAAAATCCCCTGATGTTAATCGGGTCTTGATTCGCTTGACGCTGCTG | 9.85 | 10.8 | 12.8 | 5.11 | 9.67 | 8 | 8.07
24 | CCGATTAACATCAGGGTTTTACCTGATGTTAATCGGGTCTTGATTCGCTTGACGCTGCTG | 2.62 | 3.71 | 4.37 | 2.01 | 6.46 | 6.12 | 3.39
25 | CCGATTAACATCAGGGAATTCCCTGATGTTAATCGGGTCTTGATTCGCTTGACGCTGCTG | 12 | 12.7 | 11.4 | 7.25 | 10 | 12.2 | 7.9
